We go through 52 compounds from PubChem BioAssay AID485298 (National Center for Advancing Translational Sciences (NCATS), 2010).

Values joined by “and” are separate entries in the source; they are usually repeats but may differ in a detail not shown here. Equal entries are not always repeated. Screen size: about 320,000 compounds; about 740 (0.23%) were called active. Entries that show only a call come without a potency. Not shown: some 2% with an inconclusive outcome. This is one part of a sample in which actives are shown more often than they occur. Calls come from the whole dose curve; as a rule, active = well fitted activation curve with a large enough effect; inconclusive = small, poorly fitted or top-dose-only effect; inactive = no such curve, though single readings can be large or run the other way. A structure can be active in one record and inactive in another.
Potency is the fitted concentration of half-maximal effect.

This assay can be described thus: qHTS Assay for Small Molecule Inhibitors of Mitochondrial Division or Activators of Mitochondrial Fusion. Note: nearly all actives have a fitted effect of over 45% in size. The conditions noted are these: S. cerevisiae fusion-defective mutant growth rescue, CellTiterGlo 48 h; series mostly up to 46.1 µM. The source says:
NIH Chemical Genomics Center [NCGC] NIH Molecular Libraries Probe Production centers Network [MLPCN] MLPCN Grant: MH081279-01 Assay Submitter (PI): Jodi M. Nunnari NCGC Assay Overview: The budding yeast S. cerevisiae is a powerful system to study mitochondrial fusion. Unlike other organisms, yeast cells without functional mitochondrial DNA (mtDNA) can be propagated and studied as long as they maintain a mitochondrial compartment and are provided with a fermentable carbon source. When mitochondrial fusion is blocked in yeast, mitochondrial tubules rapidly fragment and division continues unopposed. Under conditions where fusion is compromised in mammalian cells, nearly identical changes in mitochondrial structure have been observed. Thus, these findings indicate that steady state mitochondrial structure in cells is a characteristic and specific indicator of fusion activity. Mounting evidence has pointed to a connection between mitochondrial dynamics and apoptosis in mammalian cells. These studies indicate that in mammalian cells mitochondrial dynamics are more integrated into cellular processes than in yeast cells and have evolved not only to distribute the organelle but also to aid in the regulation of cellular homeostasis. Mitochondrial fusion proteins attenuate apoptosis by inhibiting the release of cytochrome c from mitochondria, in part by controlling cristae structures. Thus, small molecules that inhibit mitochondrial […] may promote apoptosis and potentially act as novel chemotherapeutics and stimulation of apoptosis has become an attractive target of anti-cancer therapies. To identify inhibitors of mitochondrial division, we exploit the growth phenotypes of mitochondrial fusion-defective mutants. The temperature sensitive fusion alleles, such as fzo1-1 and mgm1-5, cause mitochondrial membranes to fragment in cells under non-permissive conditions and cells lose mtDNA, and are unable to grow in the presence of non-fermentable carbon source glycerol. Inhibiting mitochondrial division rescues growth. We have developed and optimized a luminescence cell viability assay in 1536 well format for the identification of inhibitors in the yeast mitochondrial fusion-defective assay.
The yeast glycerol stocks where kindly supplied by the laboratory of Dr. Jodi Nunnari, University of California, Davis. All yeast glycerol stock solutions were stored in single use aliquots at -80C. The CellTiterGlo luminescence reagent, containing luciferase and luciferin, were purchased from Promega, and the reagents were stored according to manufacturer's instructions. The Buffer components for the YPEG yeast growth medium were purchased from Sigma-Aldrich (St. Louis, MO). YPEG growth medium: 1% (w/v) yeast extract, 2% (w/v) Bacto-peptone, 3% Ethanol, 3% glycerol, 0.4mM Tryptophan, 0.36mM Adenine. qHTS Assay Protocol: 1.#Dispense 2.5 ul yeast growth medium per 1536 well plate. 2.#Transfer 23 nl per well of compound to plate. 3.#Dispense 2.5 ul yeast solution at appropriate seeding density per well. 4.#Incubate for 48 hours at 37C. 5.#Dispense 5 ul of CellTiterGlow solution per well. 6.#Incubate at ambient for 10 minutes. 7.#Read using bio-luminescence protocol on Viewlux.
(In general: Quantitative high-throughput screening tests each substance at several concentrations.)
Regarding `CC1(C)Cc2ccccc2/C(=C/C(=O)c2ccccc2)N1`, the Potency result was “inactive”.

With `O=C(COC(=O)c1ccccc1NC(=O)c1ccco1)Nc1ccc2c(c1)OC(F)(F)O2`, the Potency entry is “inactive”.

Regarding `Cc1cccc(-c2nc(Nc3ccc(O)cc3)c3ccccc3n2)c1`, the Potency is 35.5 µM (active).

With `C[N+](C)(CCCCCC[N+](C)(C)CCCN1C(=O)c2cccc3cccc(c23)C1=O)CCCN1C(=O)c2cccc3cccc(c23)C1=O`, the Potency entry was “inactive and 16.4 µM (active)”.

`CN(C)c1ccc(C(CNC(=O)c2ccc(F)cc2)c2c[nH]c3ccccc23)cc1` (configuration not stated): the Potency is 15.8 µM (active).

For the compound `Clc1ccc(C2[C@H]3CN(CC4CCCCC4)[C@H](c4ccccc4)C34CC2(c2cccnc2)C4)cn1` (some centres not stated), the Potency entry is “inactive”.

As for `CC1CCCCC1NC(=O)CO/N=C/c1ccc(OC(F)F)cc1` (configuration not stated), the Potency result is “inactive”.

For the compound `O=C(Cc1ccccc1)Nc1c(C(=O)N2CCCCCC2)cnn1-c1ccccc1`, the Potency entry is “inactive”.

`CCc1nc2sc(C(=O)O)c(N)c2c2c1CCCC2`: the Potency result is “inactive”.

On to `CCOC(=O)/C=C/C(=O)OCC(=O)NC(c1ccccc1)c1ccccc1`, for which the Potency result is “inactive”.

As for `Cc1ccc(NC(=O)c2cc([N+](=O)[O-])ccc2Cl)c(O)c1`, the Potency result is “inactive”.

As to `CCCN1C(=O)C(O)(CC(=O)c2ccc(CC)cc2)c2cc(Br)ccc21` (configuration not stated), the Potency entry was “inactive”.

`CSCCC(NC(=O)c1ccco1)C(=O)Nc1cc(C)ccn1` (configuration not stated): the Potency entry was “inactive”.

As to `CSCCC(NC(=O)c1ccccc1)C(=O)N1CCCCCCC1` (configuration not stated), the Potency result was “inactive”.

Regarding `C=CCn1c(CCNC(=O)c2ccccc2F)nnc1SCC(=O)Nc1ccc(OC)cc1`, the Potency result is “inactive”.

With `O=C1C=C(c2cccc(Cl)c2O)C[C@@H](c2ccc(F)cc2)C1`, the Potency was 11.2 µM (active).

For the compound `CC(/C=C/C1(O)C(C)CC(=O)CC1(C)C)OC1OC(CO)C(O)C(O)C1O` (configuration not stated), the Potency entry is “inactive”.

Consider `COc1ccc(OCCNS(=O)(=O)Cc2ccccc2)cc1`, for which the Potency result is “inactive”.

As to `Cc1ccc(O)c(CNc2nc3ccccc3n2C)c1`, the Potency result is “inactive”.

In the case of `Cc1ccc(C(CNC(=O)Nc2cccc(C)c2)N2CCN(C)CC2)cc1` (configuration not stated), the Potency result was “inactive”.

In the case of `CN(C)c1cc2c(Nc3ccc4c(cnn4Cc4ccccc4)c3)ncnc2cn1`, the Potency was 18.4 µM (active).

Consider `CCCS(=O)(=O)N1CCCC(C(=O)N2CCN(c3ccccc3)CC2)C1` (configuration not stated), for which the Potency entry was “inactive”.

Take `CC(=O)c1cccc(NC(=O)C2CCCN2S(=O)(=O)c2cccc3nsnc23)c1` (configuration not stated): the Potency entry is “inactive”.

On to `CCC(C)C(NC(=O)C1CCC(=O)N1C(=O)OCc1ccccc1)C(=O)NC(C(=O)N1CCCC1C(N)=O)C(C)CC` (configuration not stated), for which the Potency entry was “inactive”.

In the case of `CN(c1ccccn1)c1ncnc2[nH]ncc12`, the Potency result is “inactive”.

Regarding `CCC(C)(C)n1nnnc1C(c1ccc(OC)c(OC)c1)N1CCN(C(=O)c2ccco2)CC1` (configuration not stated), the Potency entry is “inactive”.

For `O=C(NCCc1ccc(Cl)cc1)c1cccc(N2CCCC2=O)c1`, the Potency entry is “inactive”.

For `CCOC(=O)c1ccc(-c2ccc(/C=C(\C#N)C(=O)Nc3ccc(C)cc3)o2)cc1`, the Potency entry was “inactive”.

Consider `Nc1ccc(Nc2cc(O)c3ncccc3c2)cc1`, for which the Potency entry is “inactive”.

As for `Cc1ccc(SCCC(=O)OCC(=O)Nc2ncc(Cl)cc2Cl)cc1`, the Potency result was “inactive”.

`CSCC(NS(=O)(=O)c1ccc(C)cc1)C(=O)O` (configuration not stated): the Potency result is “inactive”.

Turning to `CCCC(O)(CCC)C(=O)NN(C(=O)CCl)c1cccc(C)c1`, the Potency result is “inactive”.

Take `Cc1cccc(C(=O)Nc2ccc(-c3nc4ncccc4o3)cc2C)c1`: the Potency result is “inactive”.

With `Cc1ccc(O)c(CNc2nc3ccccc3[nH]2)c1`, the Potency result was “inactive”.

Turning to `Cc1cc(C(=O)Nc2nnc(C3CC3)s2)c(C)s1`, the Potency entry was “inactive”.

For `CN(C)CCN=c1cc(-c2ccccc2)oc2ccc(Cl)cc12`, the Potency entry is “inactive”.

Consider `CCCC1=Nc2cc(C(=O)NCc3ccco3)ccc2Sc2ccccc21`, for which the Potency is 31.6 µM (active).

As for `O=C(O)CCN(Cc1ccccc1)S(=O)(=O)c1c(Cl)cccc1Cl`, the Potency result was “inactive”.

Regarding `CN(C)c1nc(N)nc(CSc2nnnn2-c2cccc3ccccc23)n1`, the Potency result is “inactive”.

Regarding `CCC1=Nc2cc(C(=O)NCCCOC(C)C)ccc2Sc2ccc(C)cc21`, the Potency result is “inactive”.

For the compound `CCC(C)(C)n1nnnc1C(c1cccs1)N1CCN(c2nc3ccccc3s2)CC1` (configuration not stated), the Potency is 10 µM (active).

Turning to `O=C(C(NS(=O)(=O)c1cccc2nsnc12)c1ccccc1)N1CCN(c2ccccn2)CC1` (configuration not stated), the Potency entry was “inactive”.

Regarding `Cc1ccc(C2C=C(c3ccc(Cl)cc3)Nc3nc(NC(=O)CCC(=O)O)nn32)cc1` (configuration not stated), the Potency result was “inactive”.

As for `O=S(=O)(c1cccc(C(F)(F)F)c1)N1CCN(c2cnccn2)CC1`, the Potency result is “inactive”.

As to `Cc1ccc2c(N)c(C(=O)c3ccccc3)sc2n1`, the Potency entry was “inactive”.

Regarding `C=CCNC(=O)CCCC(=O)NCC=C`, the Potency result is “inactive”.

On to `CCC(=O)Nc1ccc(-c2ccc(N3CCCCC3)nn2)cc1`, for which the Potency is 17.8 µM (active).

As for `O=C(c1ccc(CSc2ccccc2)cc1)N1CCCCCC1`, the Potency is 10 µM (active).

On to `C[C@H](NC(=O)c1ccccc1)C(=O)OCC(=O)c1c[nH]c2ccccc12`, for which the Potency entry was “inactive”.

As to `COc1cc(NC(=O)CSc2nc3nc(C)c(Cc4ccc(C)cc4)c(C)n3n2)cc(OC)c1OC`, the Potency entry is “inactive”.

As to `COc1ccc(OC)c(S(=O)(=O)n2c([N+](=O)[O-])cnc2C)c1`, the Potency entry is “inactive”.

`O=C(c1ccc(C(F)(F)F)cc1)C1CCCN(C(=O)c2csnn2)C1` (configuration not stated): the Potency entry is “inactive”.
